Data published in PubChem BioAssay AID588683 (Broad Institute, 2011).
Potency and affinity values are given separately. A number with no mark means an inactive call. How the calls were made is not given here.

What follows are compounds tested against Kelch-like ECH-associated protein 1 (Homo sapiens) + Nuclear factor erythroid 2-related factor 2 (Homo sapiens) (UniProt Q14145+Q16236) (assay: disruptors of Keap1 binding to Nrf2 peptide – biochemical, fluorescence polarization, cherry-picked samples, dose response (AID 588683;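 further: Kelch domain of Keap1 binding a fluorescein-labelled 9mer Nrf2 peptide; more negative means stronger inhibition of peptide binding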)). Details: plate reader; series mostly up to 26 µM; activity change, negative = inhibition: at the top concentration.
Sequence of Kelch-like ECH-associated protein 1 (Homo sapiens) + Nuclear factor erythroid 2-related factor 2 (Homo sapiens) (Q14145 whole entry, looked up, the tested form may be a part): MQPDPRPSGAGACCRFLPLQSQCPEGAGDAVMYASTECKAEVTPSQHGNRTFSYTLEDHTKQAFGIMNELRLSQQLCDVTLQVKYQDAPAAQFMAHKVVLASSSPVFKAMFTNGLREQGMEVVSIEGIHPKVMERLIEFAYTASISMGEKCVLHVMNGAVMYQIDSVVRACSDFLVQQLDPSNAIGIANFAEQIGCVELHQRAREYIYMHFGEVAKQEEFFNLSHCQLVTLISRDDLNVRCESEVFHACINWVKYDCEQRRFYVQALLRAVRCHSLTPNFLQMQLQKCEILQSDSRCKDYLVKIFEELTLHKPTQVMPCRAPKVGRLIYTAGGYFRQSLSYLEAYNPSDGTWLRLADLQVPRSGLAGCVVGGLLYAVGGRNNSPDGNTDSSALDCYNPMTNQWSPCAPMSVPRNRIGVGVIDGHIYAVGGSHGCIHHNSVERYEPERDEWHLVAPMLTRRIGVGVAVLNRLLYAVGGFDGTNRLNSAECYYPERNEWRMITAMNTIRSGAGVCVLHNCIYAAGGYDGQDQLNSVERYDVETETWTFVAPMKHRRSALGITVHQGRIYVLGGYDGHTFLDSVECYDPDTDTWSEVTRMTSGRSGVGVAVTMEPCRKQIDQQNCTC
Sequence of Kelch-like ECH-associated protein 1 (Homo sapiens) + Nuclear factor erythroid 2-related factor 2 (Homo sapiens) (Q16236 whole entry, looked up, the tested form may be a part): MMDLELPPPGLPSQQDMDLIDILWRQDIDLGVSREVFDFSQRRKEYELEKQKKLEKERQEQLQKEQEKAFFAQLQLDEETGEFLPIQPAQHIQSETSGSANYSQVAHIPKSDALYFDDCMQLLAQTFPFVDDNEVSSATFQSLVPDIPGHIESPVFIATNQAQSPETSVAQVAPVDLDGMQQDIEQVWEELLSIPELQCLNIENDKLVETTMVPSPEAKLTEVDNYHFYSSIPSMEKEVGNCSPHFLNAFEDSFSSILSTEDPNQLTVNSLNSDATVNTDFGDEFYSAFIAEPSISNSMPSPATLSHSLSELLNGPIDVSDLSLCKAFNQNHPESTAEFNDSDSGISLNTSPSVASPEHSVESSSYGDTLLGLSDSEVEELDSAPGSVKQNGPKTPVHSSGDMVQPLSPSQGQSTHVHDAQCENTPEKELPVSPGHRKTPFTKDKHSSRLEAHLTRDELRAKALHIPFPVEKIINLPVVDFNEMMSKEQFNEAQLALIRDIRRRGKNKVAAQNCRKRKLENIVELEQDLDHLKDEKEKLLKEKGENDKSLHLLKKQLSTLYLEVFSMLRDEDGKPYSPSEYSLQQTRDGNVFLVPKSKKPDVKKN

| Structure (SMILES) | activity change, negative = inhibition [%] |
| --- | --- |
| COc1cc(CO)ccc1Oc1nc2ccccc2n2cnnc12 | -3.41 |
| O=C1CC(Cc2ccc(Cl)cc2)C(=O)N1c1cc(Cl)ccn1 (stereo not drawn) | 2.69 |
| CCSc1ncc(Cl)c(C(=O)Nc2ccccc2OC)n1 | -8.81 |
| O=C(CCCCl)NC(=S)Nc1ccc(N2CCOCC2)cc1 | -3.9 |
| Cc1ccc(OC(C)C(=O)N2CCN(c3ccccn3)CC2)cc1 (stereo not drawn) | -5 |
| CCOc1ccc(OCCCC(=O)N(CC)CC(=O)Nc2c(F)cccc2F)cc1 | 1.23 |
| CCc1cc(C(=O)c2ccc(OC)cc2)c(N)s1 | -2.44 |
| CC1OC2(C)OC(=N)C1(C#N)C(C#N)(C#N)C2c1ccccc1 (stereo not drawn) | -11.3 |
| COc1ccc(C=Nc2cccnc2N)cc1 | -5.56 |
| Cc1cccc(NS(=O)(=O)c2ccc(C)c(C(=O)NCC(c3ccccc3)N(C)C)c2)c1 (stereo not drawn) | 11 |
| O=C(COC(=O)c1ccncc1)Nc1cccc2ccccc12 | 11.9 |
| COc1ccc(NC(=O)Cc2ccsc2)cc1S(=O)(=O)N1CCOCC1 | -11.7 |
| Cc1sc2ccccc2[n+]1CC(=O)c1ccccc1 | 12.6 |
| Nc1c(C(=O)Nc2ccccc2F)sc2nc(Cc3ccccc3)cc(C(F)(F)F)c12 | 28 |
| Cc1cccc(C)c1NC(=O)CSc1nnc(-c2ccco2)c(-c2ccco2)n1 | -2.35 |
| c1ccc(Nc2nc3ccccc3n3nnnc23)cc1 | -21.3 |
| CC1(C)CC(=O)C2=C(C1)OC1=C(C2)C(=O)CC(C)(C)C1 | -5.94 |
| CCC(C)(C)n1nnnc1C(c1cc2ccc(OC)cc2[nH]c1=O)N1CCc2ccccc2C1 (stereo not drawn) | 5.63 |
| N#C/C(=C\c1ccc[nH]1)C(=O)N1CCCCC1 | -0.671 |

| Structure (SMILES) | activity change, negative = inhibition [%] |
| --- | --- |
| CCCCCSc1nnc2c(n1)OC(C)N(C(C)=O)c1ccccc1-2 (stereo not drawn) | 0.854 |
| COCCCNc1nc(N)c([N+](=O)[O-])c(Nc2cc(OC)ccc2OC)n1 | 0.954 |
| CC(=O)N1CCN(S(=O)(=O)c2cccc(C(=O)NNC(=O)c3ccc(Br)cc3)c2)CC1 | -2.07 |
| O=c1[nH]c(-[n+]2ccccc2)c(/C=N/NC([S-])=Nc2ccccc2)s1 | -0.642 |
| O=C(NCc1ccc(Cl)cc1)c1cc(=O)[nH]c2ccccc12 | -0.671 |
| Cc1nn(-c2ccccc2Cl)c(Cl)c1/C=N/Nc1nc2ccccc2s1 | -4.65 |
| O=C1c2cccc3c(N4CCCCC4)ccc(c23)C(=O)N1c1ccccc1O | 72.2 |
| CCC1OC2(C)OC(=N)C1(C#N)C(C#N)(C#N)C2c1ccccc1 (stereo not drawn) | -2.42 |
| CCCCC1OC23CCCCC2C(C#N)(C#N)C1(C#N)C(=N)O3 (stereo not drawn) | -8.61 |
| Cc1cccn2c(=O)c3cc(S(=O)(=O)c4ccccc4)c(=N)n(Cc4cccnc4)c3nc12 | -9.58 |
| CNc1nnc(SCC(=O)c2cc(C)n(C3CC3)c2C)s1 | 18.2 |
| C=CCOC(=O)C1=C[C@H](c2csc3ccccc23)C[C@H](OCc2ccc(CO)cc2)O1 | -4.86 |
| CC1(C)CC(=O)C2=C(C1)OC(N)=C(C#N)C2c1ccccc1[N+](=O)[O-] (stereo not drawn) | -23.5 |
| CC(C)NC(=O)N(C)C[C@H]1Oc2ccc(NS(=O)(=O)c3cn(C)cn3)cc2C(=O)N([C@H](C)CO)C[C@@H]1C | -2.06 |
| COc1cc(/C=C/CN2CCN(CCC(C)C)C(CCO)C2)ccc1O (stereo not drawn) | -10.6 |
| Cc1ccc(C2C3CN(C(C)C)CC=C3C(C#N)=C(N)C2(C#N)C#N)cc1 (stereo not drawn) | -9.88 |
| CC(=O)Nc1ccc(NS(=O)(=O)c2ccc3c(c2)oc(=O)n3C)cc1 | -3.36 |
| Cc1ccc(O)c(C(=O)c2cnc3c(c2)c(C)nn3-c2ccccc2)c1 | -0.847 |
| O=C1C(=Cc2ccco2)CCC1=Cc1ccco1 | 24.2 |
